Results as given in the supplement of paper PMC11732987, “Enantioselective OTUD7B fragment discovery through chemoproteomics screening and high-throughput optimisation” (Communications Chemistry, 2025).

Tests used:
Assay in all cases: log2 ratio of Biotin-Ahx-Ub-VS probe labelling (fragment/DMSO); higher = less target engagement (more negative = stronger competition), active = hit call of the paper (q ≤ 0.05, log2 ratio ≤ -1)
Details in all cases: compound concentration: 200 uM; treatment time: 3 h
USP19 = biological target: T1, USP19 (UniProt O94966)
T1 sequence (whole entry): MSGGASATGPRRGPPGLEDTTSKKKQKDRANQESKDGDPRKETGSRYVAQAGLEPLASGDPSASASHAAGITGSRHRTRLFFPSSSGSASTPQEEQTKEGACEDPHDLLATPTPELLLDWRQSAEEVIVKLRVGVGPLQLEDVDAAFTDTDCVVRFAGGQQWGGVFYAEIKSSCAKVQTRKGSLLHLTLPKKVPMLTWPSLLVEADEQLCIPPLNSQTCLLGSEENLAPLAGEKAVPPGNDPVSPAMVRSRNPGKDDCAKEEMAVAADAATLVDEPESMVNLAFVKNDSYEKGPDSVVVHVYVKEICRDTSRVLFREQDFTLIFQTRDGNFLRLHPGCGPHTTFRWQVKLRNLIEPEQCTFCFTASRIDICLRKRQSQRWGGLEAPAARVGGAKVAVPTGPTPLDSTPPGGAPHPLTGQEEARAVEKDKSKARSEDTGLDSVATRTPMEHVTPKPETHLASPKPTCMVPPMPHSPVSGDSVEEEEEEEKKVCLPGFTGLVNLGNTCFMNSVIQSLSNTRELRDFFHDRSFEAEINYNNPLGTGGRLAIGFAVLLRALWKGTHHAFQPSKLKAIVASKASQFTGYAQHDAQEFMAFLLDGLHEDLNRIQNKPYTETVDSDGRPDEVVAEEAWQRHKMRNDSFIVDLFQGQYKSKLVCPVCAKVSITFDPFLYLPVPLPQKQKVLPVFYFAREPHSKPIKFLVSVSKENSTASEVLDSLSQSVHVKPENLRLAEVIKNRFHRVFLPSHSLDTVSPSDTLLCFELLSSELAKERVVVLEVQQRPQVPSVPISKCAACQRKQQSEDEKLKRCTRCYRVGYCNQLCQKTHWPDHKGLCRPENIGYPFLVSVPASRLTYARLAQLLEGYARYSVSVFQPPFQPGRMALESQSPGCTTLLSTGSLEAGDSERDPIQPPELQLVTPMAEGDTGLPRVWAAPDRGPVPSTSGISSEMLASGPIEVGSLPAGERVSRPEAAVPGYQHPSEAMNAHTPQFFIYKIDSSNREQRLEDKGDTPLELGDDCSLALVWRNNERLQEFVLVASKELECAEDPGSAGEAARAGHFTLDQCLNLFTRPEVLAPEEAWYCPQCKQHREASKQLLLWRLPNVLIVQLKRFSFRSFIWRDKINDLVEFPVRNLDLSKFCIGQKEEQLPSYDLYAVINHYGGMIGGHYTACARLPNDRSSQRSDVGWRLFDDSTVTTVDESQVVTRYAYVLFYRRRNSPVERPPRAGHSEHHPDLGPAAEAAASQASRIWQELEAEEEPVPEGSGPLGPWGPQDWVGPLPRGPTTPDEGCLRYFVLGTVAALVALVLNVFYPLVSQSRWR
How it was run: (§1)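 HEK293T lysate, 495 µg per sample in Tris/CHAPS/IGEPAL buffer with protease inhibitors, was treated in triplicate with fragment at 200 µM or vehicle for 3 h and then with Biotin-Ahx-Ub-VS at 0.5 µM final for 1 h. Labelled DUBs were NeutrAvidin-enriched, digested with LysC and trypsin, and run by diaPASEF LC-MS/MS. Spectronaut label-free quantities were global-median-normalised, and values are average log2 fragment/vehicle ratios by unpaired t-test on proteins with ≥2 unique peptides.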

USP22 = biological target: T2, USP22 (UniProt Q9UPT9)
T2 sequence (whole entry): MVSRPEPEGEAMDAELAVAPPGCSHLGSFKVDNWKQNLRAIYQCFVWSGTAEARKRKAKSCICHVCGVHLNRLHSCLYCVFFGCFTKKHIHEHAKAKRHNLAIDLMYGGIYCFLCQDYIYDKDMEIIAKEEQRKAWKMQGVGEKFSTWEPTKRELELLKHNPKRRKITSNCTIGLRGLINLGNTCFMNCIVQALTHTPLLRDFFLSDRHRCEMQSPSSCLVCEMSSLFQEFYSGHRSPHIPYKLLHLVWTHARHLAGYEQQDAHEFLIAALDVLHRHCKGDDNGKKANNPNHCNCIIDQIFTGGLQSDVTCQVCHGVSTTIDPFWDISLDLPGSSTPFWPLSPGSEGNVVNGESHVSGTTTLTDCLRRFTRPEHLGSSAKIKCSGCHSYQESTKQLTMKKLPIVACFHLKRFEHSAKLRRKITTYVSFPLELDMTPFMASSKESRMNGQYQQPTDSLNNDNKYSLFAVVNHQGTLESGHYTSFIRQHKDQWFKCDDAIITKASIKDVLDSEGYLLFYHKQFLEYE
How it was run: as §1

USP24 = USP24 (UniProt Q9UPU5)
Sequence of USP24 (Q9UPU5 whole entry): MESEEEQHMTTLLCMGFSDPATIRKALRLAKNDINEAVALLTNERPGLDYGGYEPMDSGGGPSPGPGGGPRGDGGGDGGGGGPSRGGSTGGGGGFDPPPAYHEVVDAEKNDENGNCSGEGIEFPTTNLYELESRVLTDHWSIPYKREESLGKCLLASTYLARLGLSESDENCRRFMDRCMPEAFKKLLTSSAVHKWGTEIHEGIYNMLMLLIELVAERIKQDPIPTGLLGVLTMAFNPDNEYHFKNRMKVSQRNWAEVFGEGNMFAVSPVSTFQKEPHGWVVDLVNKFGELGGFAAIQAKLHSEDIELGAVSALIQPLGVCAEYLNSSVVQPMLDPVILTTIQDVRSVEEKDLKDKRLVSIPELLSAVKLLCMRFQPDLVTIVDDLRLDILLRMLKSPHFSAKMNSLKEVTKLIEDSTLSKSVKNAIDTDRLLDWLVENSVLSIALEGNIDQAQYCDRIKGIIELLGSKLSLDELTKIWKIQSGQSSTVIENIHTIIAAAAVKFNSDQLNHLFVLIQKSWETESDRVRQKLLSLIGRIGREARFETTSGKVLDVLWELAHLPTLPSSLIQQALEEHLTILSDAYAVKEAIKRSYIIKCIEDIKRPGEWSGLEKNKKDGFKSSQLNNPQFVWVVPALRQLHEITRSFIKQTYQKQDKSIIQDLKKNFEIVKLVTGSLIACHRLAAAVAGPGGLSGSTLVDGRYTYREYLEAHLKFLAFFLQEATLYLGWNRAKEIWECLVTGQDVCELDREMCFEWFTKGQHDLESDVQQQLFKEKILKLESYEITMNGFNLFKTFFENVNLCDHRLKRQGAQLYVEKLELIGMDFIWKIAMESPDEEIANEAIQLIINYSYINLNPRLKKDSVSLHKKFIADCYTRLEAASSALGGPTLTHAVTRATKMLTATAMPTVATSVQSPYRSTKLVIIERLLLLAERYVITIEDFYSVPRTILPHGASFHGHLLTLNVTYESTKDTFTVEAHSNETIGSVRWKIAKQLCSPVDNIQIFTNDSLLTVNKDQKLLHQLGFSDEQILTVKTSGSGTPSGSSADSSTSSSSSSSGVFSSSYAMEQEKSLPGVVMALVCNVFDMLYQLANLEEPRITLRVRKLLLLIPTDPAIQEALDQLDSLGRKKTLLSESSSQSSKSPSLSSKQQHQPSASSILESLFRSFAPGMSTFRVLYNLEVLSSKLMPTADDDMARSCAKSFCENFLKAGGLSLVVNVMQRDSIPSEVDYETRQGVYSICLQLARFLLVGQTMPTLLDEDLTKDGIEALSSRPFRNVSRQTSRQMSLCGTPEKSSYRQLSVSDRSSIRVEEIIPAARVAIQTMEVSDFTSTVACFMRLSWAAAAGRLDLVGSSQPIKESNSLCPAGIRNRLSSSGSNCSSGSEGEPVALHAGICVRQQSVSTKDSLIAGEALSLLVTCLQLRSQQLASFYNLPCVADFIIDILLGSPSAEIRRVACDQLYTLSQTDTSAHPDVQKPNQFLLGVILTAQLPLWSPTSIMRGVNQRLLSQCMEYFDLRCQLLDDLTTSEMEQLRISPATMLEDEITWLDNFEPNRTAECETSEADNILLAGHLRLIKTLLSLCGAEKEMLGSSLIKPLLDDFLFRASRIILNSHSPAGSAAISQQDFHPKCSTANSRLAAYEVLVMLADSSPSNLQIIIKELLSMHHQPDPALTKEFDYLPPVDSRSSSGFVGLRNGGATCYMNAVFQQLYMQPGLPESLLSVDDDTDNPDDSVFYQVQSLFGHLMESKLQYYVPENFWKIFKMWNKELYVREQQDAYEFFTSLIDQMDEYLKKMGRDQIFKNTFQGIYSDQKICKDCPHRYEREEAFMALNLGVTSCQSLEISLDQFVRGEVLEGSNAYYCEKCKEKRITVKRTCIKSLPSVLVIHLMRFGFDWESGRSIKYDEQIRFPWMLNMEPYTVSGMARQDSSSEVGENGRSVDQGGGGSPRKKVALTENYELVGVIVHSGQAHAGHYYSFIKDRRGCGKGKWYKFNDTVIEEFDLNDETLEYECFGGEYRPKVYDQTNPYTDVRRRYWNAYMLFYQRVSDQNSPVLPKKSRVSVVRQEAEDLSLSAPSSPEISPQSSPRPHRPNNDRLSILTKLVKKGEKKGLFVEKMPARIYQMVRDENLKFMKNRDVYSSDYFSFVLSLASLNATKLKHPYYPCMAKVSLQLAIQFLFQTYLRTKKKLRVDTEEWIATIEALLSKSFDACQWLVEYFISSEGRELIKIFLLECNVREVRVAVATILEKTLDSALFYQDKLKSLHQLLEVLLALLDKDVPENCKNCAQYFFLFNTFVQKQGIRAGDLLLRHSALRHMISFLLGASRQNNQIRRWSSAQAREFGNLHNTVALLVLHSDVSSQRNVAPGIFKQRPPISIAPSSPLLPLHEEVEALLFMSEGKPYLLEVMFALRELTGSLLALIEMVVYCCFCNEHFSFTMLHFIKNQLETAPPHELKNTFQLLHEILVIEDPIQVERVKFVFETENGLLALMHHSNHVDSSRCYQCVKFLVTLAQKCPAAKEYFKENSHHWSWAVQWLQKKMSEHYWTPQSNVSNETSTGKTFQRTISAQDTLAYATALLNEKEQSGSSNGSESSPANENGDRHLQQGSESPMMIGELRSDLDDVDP
How it was run: as §1

USP25 = biological target: T3, USP25 (UniProt Q9UHP3)
T3 sequence (whole entry): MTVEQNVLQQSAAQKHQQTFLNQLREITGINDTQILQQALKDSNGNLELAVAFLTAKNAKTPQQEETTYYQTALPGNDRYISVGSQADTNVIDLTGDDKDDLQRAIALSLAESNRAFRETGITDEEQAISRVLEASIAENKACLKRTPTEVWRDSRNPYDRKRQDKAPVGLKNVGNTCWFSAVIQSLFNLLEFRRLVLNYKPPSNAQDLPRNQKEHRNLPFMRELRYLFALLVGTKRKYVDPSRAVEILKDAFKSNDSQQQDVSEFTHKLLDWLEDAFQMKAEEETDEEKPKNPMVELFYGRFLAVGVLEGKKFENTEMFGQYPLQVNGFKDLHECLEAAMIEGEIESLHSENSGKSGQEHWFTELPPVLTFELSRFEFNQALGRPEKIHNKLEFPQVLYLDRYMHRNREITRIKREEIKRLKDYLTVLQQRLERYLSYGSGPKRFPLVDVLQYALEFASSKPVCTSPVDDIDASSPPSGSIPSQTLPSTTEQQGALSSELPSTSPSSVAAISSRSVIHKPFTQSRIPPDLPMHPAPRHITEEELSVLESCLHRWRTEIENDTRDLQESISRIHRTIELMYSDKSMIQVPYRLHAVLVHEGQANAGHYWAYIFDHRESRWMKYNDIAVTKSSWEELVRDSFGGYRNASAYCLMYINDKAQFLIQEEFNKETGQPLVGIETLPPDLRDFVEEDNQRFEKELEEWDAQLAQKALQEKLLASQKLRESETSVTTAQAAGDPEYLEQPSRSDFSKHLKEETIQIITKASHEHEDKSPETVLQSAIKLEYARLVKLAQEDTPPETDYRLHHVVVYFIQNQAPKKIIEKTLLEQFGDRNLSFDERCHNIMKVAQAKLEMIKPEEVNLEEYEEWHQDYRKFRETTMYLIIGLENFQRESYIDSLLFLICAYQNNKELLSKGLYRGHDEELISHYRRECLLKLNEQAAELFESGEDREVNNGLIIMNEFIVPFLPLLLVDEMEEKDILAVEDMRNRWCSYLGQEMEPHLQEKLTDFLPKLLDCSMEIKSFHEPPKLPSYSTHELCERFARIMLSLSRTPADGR
How it was run: as §1

USP28 = biological target: T4, USP28 (UniProt Q96RU2)
T4 sequence (whole entry): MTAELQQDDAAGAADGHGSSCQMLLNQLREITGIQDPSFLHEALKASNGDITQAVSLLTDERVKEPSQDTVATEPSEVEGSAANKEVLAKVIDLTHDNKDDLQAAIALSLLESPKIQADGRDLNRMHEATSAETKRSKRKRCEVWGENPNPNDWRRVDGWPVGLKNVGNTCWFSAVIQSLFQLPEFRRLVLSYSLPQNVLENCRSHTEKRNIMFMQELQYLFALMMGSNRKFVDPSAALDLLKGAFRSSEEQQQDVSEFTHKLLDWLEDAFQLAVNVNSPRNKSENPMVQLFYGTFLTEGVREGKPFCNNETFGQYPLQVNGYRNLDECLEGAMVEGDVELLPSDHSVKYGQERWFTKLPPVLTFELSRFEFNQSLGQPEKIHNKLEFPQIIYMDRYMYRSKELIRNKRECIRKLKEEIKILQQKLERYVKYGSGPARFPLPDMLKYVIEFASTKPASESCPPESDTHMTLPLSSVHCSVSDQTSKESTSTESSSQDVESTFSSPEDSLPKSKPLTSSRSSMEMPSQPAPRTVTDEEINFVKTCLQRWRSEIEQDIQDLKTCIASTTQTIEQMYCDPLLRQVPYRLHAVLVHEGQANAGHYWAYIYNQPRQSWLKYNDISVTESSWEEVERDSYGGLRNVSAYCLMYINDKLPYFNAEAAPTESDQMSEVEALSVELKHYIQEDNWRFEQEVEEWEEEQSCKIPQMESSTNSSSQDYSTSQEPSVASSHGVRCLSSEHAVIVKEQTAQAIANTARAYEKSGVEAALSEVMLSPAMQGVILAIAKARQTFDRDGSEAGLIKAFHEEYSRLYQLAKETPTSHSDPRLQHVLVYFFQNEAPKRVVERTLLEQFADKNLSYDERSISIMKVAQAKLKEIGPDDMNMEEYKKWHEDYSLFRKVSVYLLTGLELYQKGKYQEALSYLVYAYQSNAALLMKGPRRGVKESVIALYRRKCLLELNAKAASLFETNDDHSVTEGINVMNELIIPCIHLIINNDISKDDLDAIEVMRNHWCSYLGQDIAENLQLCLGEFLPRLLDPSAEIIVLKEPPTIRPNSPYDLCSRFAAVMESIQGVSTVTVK
How it was run: as §1

Measured: log2 ratio of Biotin-Ahx-Ub-VS probe labelling

O=C(CCl)NCc1cccc(N2CCCC2=O)c1
inactive: USP19 0.025 | USP22 0.303 | USP24 0.00291 | USP25 -0.383 | USP28 -0.252
